Hits are enriched below; roughly 1.6% of the tested compounds scored in any of these assays.
KCNQ2 block – inhibitors of rat KCNQ2 potassium channel. O88943. hit rate 1.1% among 310,000. B-score at 10 µM. CHO-K1 KCNQ2, FluxOR thallium flux, 20 min; active compounds read low;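 active means fluorescence ratio B-score at most minus 3 library SDs, with starting brightness B-score within 2 library SDs, cut at about -5.5 in these data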
Target sequence (O88943 whole entry, looked up): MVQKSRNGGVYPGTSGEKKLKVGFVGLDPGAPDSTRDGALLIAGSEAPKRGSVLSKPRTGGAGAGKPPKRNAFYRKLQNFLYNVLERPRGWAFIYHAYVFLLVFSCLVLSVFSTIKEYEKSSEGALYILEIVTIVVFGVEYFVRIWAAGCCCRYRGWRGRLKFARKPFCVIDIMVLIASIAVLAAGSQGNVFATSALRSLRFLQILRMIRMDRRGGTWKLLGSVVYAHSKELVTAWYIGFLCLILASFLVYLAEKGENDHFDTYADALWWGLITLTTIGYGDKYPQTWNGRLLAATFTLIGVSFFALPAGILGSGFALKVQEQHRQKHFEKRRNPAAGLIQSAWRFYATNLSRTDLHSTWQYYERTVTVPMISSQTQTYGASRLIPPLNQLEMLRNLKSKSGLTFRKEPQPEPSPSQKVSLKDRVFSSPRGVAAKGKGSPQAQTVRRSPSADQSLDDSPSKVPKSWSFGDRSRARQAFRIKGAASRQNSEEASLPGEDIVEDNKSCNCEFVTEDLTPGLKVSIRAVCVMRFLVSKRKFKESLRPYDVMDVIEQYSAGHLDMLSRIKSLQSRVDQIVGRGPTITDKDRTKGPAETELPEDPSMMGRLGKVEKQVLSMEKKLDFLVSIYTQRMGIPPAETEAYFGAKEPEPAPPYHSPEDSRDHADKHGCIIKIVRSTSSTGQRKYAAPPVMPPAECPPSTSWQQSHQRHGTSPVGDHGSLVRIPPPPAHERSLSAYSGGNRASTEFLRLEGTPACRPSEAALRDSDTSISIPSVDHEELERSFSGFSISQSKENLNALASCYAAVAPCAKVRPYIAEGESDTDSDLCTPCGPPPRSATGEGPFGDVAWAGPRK
KCNQ2 enhance – potentiators of rat KCNQ2 potassium channel | O88943 | CHO-K1 KCNQ2, FluxOR thallium flux fluorescence; active compounds read high | B-score at 10 µM | hit rate 0.54% among 310,000;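 active means fluorescence ratio B-score at least 3 SD of library B-scores, with initial fluorescence B-score within 3 of them, cut at about 5.3 in these data; same plate scores as AID 2156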;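 further: B-score of peak minus minimum over baseline fluorescence ratio after K+ and Tl+ stimulus; positive B-score means potentiation of KCNQ2 with more thallium influx and brighter signal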
A number is an active result.

Screening C=CCn1c(=O)c(C(=O)Nc2ccccc2C)c(O)c2ccccc21 returned KCNQ2 block -6.12 and KCNQ2 enhance inactive.
Screening Cc1ccc(C)c(CSC2=NCCN2S(=O)(=O)c2ccccc2)c1 returned KCNQ2 block -6.3 and KCNQ2 enhance inactive.
Screening Cc1cc(/C=N/n2cnnc2)c(C)n1-c1ccc(OCc2ccc(Cl)cc2Cl)cc1 returned KCNQ2 block inactive.
CC(=O)c1cccc(NC(=O)c2ccccc2N(C)S(=O)(=O)c2ccc(C)cc2)c1 was read as KCNQ2 block inactive.
COc1cc(C(=O)NCC(c2ccco2)N2CCc3ccccc32)cc(OC)c1OC (configuration not stated) was read as KCNQ2 block inactive.
For O=C(C1=C[C@H](c2ccccc2)C[C@H](OCc2ccc(CO)cc2)O1)N1CCN(Cc2ccccc2)CC1 the results were KCNQ2 block inactive.
`O=C1CCC(C(=O)N2CCC(CO)CC2)CN1Cc1ccc(Cl)cc1` (configuration not stated) gave KCNQ2 block inactive.
Screening CCOC(=O)c1c(-c2ccc(C)cc2)csc1NC(=O)C1CCCO1 (configuration not stated) returned KCNQ2 block inactive and KCNQ2 enhance inactive.
For OC(c1ccccc1)(C1CCCCC1)C(CN1CCOCC1)c1ccccc1 (configuration not stated) the results were KCNQ2 block -5.7 and KCNQ2 enhance inactive.
For Cc1cc(SC#N)cc(C)c1NC(=O)CCl the results were KCNQ2 block inactive and KCNQ2 enhance 6.31.
`CCOC(=O)c1nnc(-c2ccc(C)cc2)nc1Oc1ccc(Cl)cc1Cl` gave KCNQ2 block -6 and KCNQ2 enhance inactive.
`COCC(=O)N1CCC(Oc2ccc(C(=O)NC(C)c3csc(C)n3)cc2)CC1` (configuration not stated) gave KCNQ2 block inactive and KCNQ2 enhance inactive.
`CN(CCO)c1cc(N2CCN(C(=O)c3ccco3)CC2)c2nonc2c1[N+](=O)[O-]` gave KCNQ2 block inactive and KCNQ2 enhance inactive.
Screening CCOc1ccc(NC(=O)C2CC(=O)N(c3ccc4c(c3)OCCO4)C2)cc1OCC (configuration not stated) returned KCNQ2 block inactive and KCNQ2 enhance inactive.
For Cc1cc(C)cc(N(C(=O)CNC(=O)c2ccco2)C(C(=O)NC2CCCCC2)c2ccncc2)c1 (configuration not stated) the results were KCNQ2 block inactive and KCNQ2 enhance inactive.
Screening OC(CCN1CCOCC1)(c1ccc(Cl)cc1)C1CCCCC1 (configuration not stated) returned KCNQ2 block -5.8 and KCNQ2 enhance inactive.
Screening COc1cc(-c2csc(N3CCOCC3)n2)cc(OC)c1OC returned KCNQ2 block inactive and KCNQ2 enhance inactive.
For COc1ccc(Cc2nc3ccc(C(=O)NC(C)c4cnn(C)c4)cc3o2)cc1 (configuration not stated) the results were KCNQ2 block inactive and KCNQ2 enhance inactive.
Screening O=C(c1cc([N+](=O)[O-])ccc1Cl)N1CCN(c2ccc([N+](=O)[O-])cc2)CC1 returned KCNQ2 block -6.87 and KCNQ2 enhance inactive.
`COc1ccc(C(=O)Nc2ccccc2-c2ccccc2)cc1Cl` gave KCNQ2 block -6.2 and KCNQ2 enhance inactive.
`Cc1nn2c(N3CCOCC3)cc(C(C)C)nc2c1-c1ccccc1` gave KCNQ2 block inactive.
Screening O=C(NCc1ccco1)c1ccc(N2CCCCC2)c([N+](=O)[O-])c1 returned KCNQ2 block inactive and KCNQ2 enhance inactive.
For CCOC(=O)Cn1c(S(=O)(=O)Cc2ccc(Cl)cc2)nc(-c2ccccc2)c1-c1ccccc1 the results were KCNQ2 block -6.5 and KCNQ2 enhance inactive.
Cc1nnc(N/N=C/c2cccc(OCc3ccc(Cl)c(Cl)c3)c2)n1N was read as KCNQ2 block inactive and KCNQ2 enhance inactive.
For O=C(c1cc(-c2ccc(Br)cc2)nc2ccccc12)N1CCC1 the results were KCNQ2 block -6.4 and KCNQ2 enhance inactive.
For CCCCN1C(=O)C2Cc3c([nH]c4ccccc34)CN2C1=S (configuration not stated) the results were KCNQ2 block -5.56 and KCNQ2 enhance inactive.
`CCN1CCN(Cc2ccc(NC(=O)c3cc(NC(=O)C(=O)c4c[nH]c5ccccc45)cc(OC)c3)cc2C(F)(F)F)CC1` gave KCNQ2 block inactive.
CCn1c(CSCc2ccc(F)cc2)nnc1SCC(=O)NCc1ccccc1 was read as KCNQ2 block inactive.
O=C(NNC(=O)c1cc(-c2ccncc2)nc2ccccc12)Nc1ccc(F)cc1 was read as KCNQ2 block inactive and KCNQ2 enhance inactive.
Screening Cc1cc(-c2nnc(SCC(=O)Nc3ccccc3C)n2N)n[nH]1 returned KCNQ2 block inactive.
Screening COc1ccc(CCNC(=S)Nc2cccc3ccccc23)cc1 returned KCNQ2 block inactive.
`Cc1ccc(NCc2nc3ccccc3n2C)c(C)c1` gave KCNQ2 block -6.6 and KCNQ2 enhance inactive.
CCCc1nc(SCC(=O)N2CCN(c3ccccc3)CC2)c2c(=O)n(C)c(=O)n(C)c2n1 was read as KCNQ2 block inactive and KCNQ2 enhance inactive.
`COC(CNc1ncnc2c1cnn2C)OC` gave KCNQ2 block inactive and KCNQ2 enhance inactive.
`CN(C)CCCn1c(NC(=O)C2CCCCC2)nc2ccccc21` gave KCNQ2 block inactive and KCNQ2 enhance inactive.
For COc1ccc(CC(=O)NNS(=O)(=O)c2ccc([N+](=O)[O-])cc2)cc1OC the results were KCNQ2 block inactive.
For Cc1ccc(C)c(CNS(=O)(=O)c2c(C)[nH]c(C)c2C(=O)N2CCCCC2)c1 the results were KCNQ2 block inactive.
For O=C(COC(=O)CC(c1ccccc1)c1ccccc1)Nc1ccc(F)c(F)c1 the results were KCNQ2 block -8.1 and KCNQ2 enhance inactive.
CC(C)C[C@H](NC(=O)NC1CCCc2ccccc21)C(=O)O (some centres not stated) was read as KCNQ2 block inactive.
`CCCn1c(=O)c(C(=O)NCc2ccccc2Cl)c(O)c2ccccc21` gave KCNQ2 block inactive.
`Cc1nc(N2CCC(C)CC2)c2c(C)c(C(=O)Nc3ccc(C)c(F)c3)sc2n1` gave KCNQ2 block inactive.
O=c1c2cnn(-c3ccccc3)c2nc(-c2cccs2)n1-c1cccc(Cl)c1 was read as KCNQ2 block -7.55 and KCNQ2 enhance inactive.
Screening Cc1ccccc1C(=O)NNC(=S)NC(=O)c1ccc(Cl)cc1Cl returned KCNQ2 block inactive and KCNQ2 enhance inactive.
For CC(C)C[C@H](NC(=O)OC(C)(C)C)c1nnc(SCc2cccc(F)c2)o1 the results were KCNQ2 block -7.5 and KCNQ2 enhance inactive.
Screening C[C@H]1Oc2ccccc2C(=O)C1C(=O)c1ccccc1 (some centres not stated) returned KCNQ2 block inactive.
`Cc1nc(SCC(=O)NC(C)(C)C)c2c(-c3cccs3)csc2n1` gave KCNQ2 block -6.23 and KCNQ2 enhance inactive.
`COc1cnc(SC)nc1Nc1ccc(C#N)cc1` gave KCNQ2 block inactive.
Screening Cc1ccc(C)c(NC(=O)C(C)N2C(=O)c3ccccc3C2=O)c1 (configuration not stated) returned KCNQ2 block inactive and KCNQ2 enhance inactive.
Screening CC(C(=O)N(C)c1ccccc1)N1CCN(C(=O)c2ccccc2)CC1 (configuration not stated) returned KCNQ2 block inactive and KCNQ2 enhance inactive.
For C=CCc1cccc(/C=N/NC(=O)CNc2ccccc2OC)c1O the results were KCNQ2 block inactive and KCNQ2 enhance 6.2.

Bioassay records: PubChem BioAssay, Johns Hopkins Ion Channel Center
